Consider six molecules from PubChem BioAssay AID493203 (National Center for Advancing Translational Sciences (NCATS), 2011).

Records with an inconclusive call do not appear. Active and inactive are the calls of the source. Calls follow the shape of the dose curve; as a rule, active = well fitted activation curve with a large enough effect; inconclusive = small, poorly fitted or top-dose-only effect; inactive = flat fitted curve, though single readings scatter.

This assay is described as follows: qHTS Assay for NPC1 Promoter Activators: Initial hit validation from the primary screen.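 Also: reporter driven by the mutant form of the NPC1 promoter.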 The conditions noted are these: Huh7 NPC1 promoter-luciferase reporter, luminescence, 24 h; series mostly up to 46.1 µM. The source says: NIH Chemical Genomics Center [NCGC] NIH Molecular Libraries Probe Production centers Network [MLPCN] MLPCN Grant: MH089375-01A1 Assay Submitter (PI): Yiannis A. Ioannou NCGC Assay Overview: Niemann Pick Type C (NPC) is a rare neurodegenerative lipidosis that is characterized by lipid storage in the endosomal/lysosomal system. Treatment modalities for this devastating disease are currently non-existent due to the severe obstacles associated with accessing the central nervous system with proteins or genes. The majority of mutations causing NPC disease are missense mutations that are distributed throughout the length of the NPC1 protein, with the most prevalent being the I1061T allele. Although NPC1 mutant proteins may be functional, they are typically trapped in the ER due to misfolding. […] We have developed and optimized a cell based luciferase reporter assay in 1536 well format for the identification of up-regulators of the mutant NPC1 promoter. This assay presents data on the validation of hits from the primary screen.
The NPC1 promoter is cloned in front of the luciferase reporter gene, therefore NPC promoter activation results in luciferase expression. Frozen stock of the NPC1 promoter transfected Huh7 cells were obtained from the laboratory of Dr. Yiannis Ioannou (The Mount Sinai School of Medicine, New York, NY). Cells were propagated and maintained at NCGC in medium containing RPMI-1640 supplemented with 10% FBS, 2mM L-glutamine, and 50ug/ml penicillin/streptomycin. Cells were harvested in and plated for assays in OP-MEM I reduced-serum medium supplemented with 10% FBS. The Amplite luciferase reporter gene assay kit was purchased from ABD Bioquest and prepared/stored according to manufacturers recommendations. qHTS Assay Setup: 1. Dispensed 5ul of Huh7 cells stably expressing NPC1-luciferase at a density of 1500 cells per well 1536-well plates. 2. Incubate cells at 37C, 5% CO2, and 95% humidity for 2 hours. 3. Transferred 23nl per well of compound in DMSO solution. 4. Incubated at 37C, 5% CO2, and 95% humidity for 24 hours. 5. Dispensed 3ul per well of Amplite reagent(ABD Bioquest) per well. 6. Incubate at ambient for 10 minutes. 7. Read using the luminescence protocol on the ViewLux plate reader (Perkin Elmer).
With `COc1ccc(C(CC(=O)N2CCC3(CC2)OCCO3)NS(=O)(=O)c2ccc(F)cc2)cc1` (stereo unspecified), the result was inactive.

As for `COc1cccc(CCNCc2ccc(SC)cc2)c1`, the molecule was classed as inactive. The result for `Cc1cccn2c(NCC3CCCO3)c(C(C)C)nc12` (stereo unspecified) reads “inactive”; that for `O=C1c2ccccc2C(=O)N1Cc1nc2ccccc2c(=O)n1-c1cccnc1`, “inactive”. With `CN1CCc2cc3c(c4c2C1Cc1ccccc1-4)OCO3` (stereo unspecified) the entry was “inactive”; with `CCC(=NCc1cccnc1)c1c(O)n(-c2ccccc2)c(=O)[nH]c1=O`, “inactive”.
